Experimental data reported in publication PMC5540273 (PLoS ONE, 2017).

The compounds below were run on CAMK2D. Conditions: concentration: 1 μM, replicates: in singlicate; n = 1.
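Further: KINOMEscan kinase panel screen.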

Structure (SMILES) | %Inh [%]
COc1cccc(C(=O)Nc2cccc(Oc3ccc4nc(NC(=O)C5CC5)cn4n3)c2)c1 | 15
Cl.Cl.NCC(NC(=O)c1cc(-c2ccccc2)c(-c2ccnc3[nH]ccc23)s1)c1ccccc1 (centres unmarked) [GSK1321561] | 5
CC(=O)Nc1nc2cnc(Nc3cc(NC(=O)c4cccc(C5(C#N)CC5)c4Cl)ccc3C)nc2s1 | 0
COc1cccc(NC(=O)NC2CCN(c3ccnc(Nc4cc(OC)c(OC)c(OC)c4)n3)C2)c1 (centres unmarked) [GSK1379763] | 13
COc1cc2c(cc1OCCN1CCNCC1)ncc1c3ccc(C#N)cc3[nH]c21 | 88
CSc1cccc2c(-c3ccncn3)c(-c3ccc(F)cc3)nn12 [GW514786] | 0
Cn1cc(-c2ccc3c(c2)CCN3C(=O)Cc2cccc(Cl)c2)c2c(N)ncnc21 [GSK2606590] | 18
CCS(=O)(=O)c1ccc(OC)c(Nc2nccc(-c3c(-c4cccc(NC(=O)c5c(F)cccc5F)c4)nn4ncccc34)n2)c1 [GSK326180] | 15
CCn1c(-c2nonc2N)nc2c(C#CC(C)(C)O)ncc(OCCCCN)c21.O=C(O)C(F)(F)F.O=C(O)C(F)(F)F [GSK507274] | 4
O=C(Nc1cccc(-c2nn3ccccc3c2-c2ccnc(Nc3cccc(C(F)(F)F)c3)n2)c1)c1c(F)cccc1F [GSK292658] | 5
CN(c1ccc(NC(=O)Nc2cc(C(F)(F)F)ccc2F)cc1)c1ccnc(Nc2ccc(S(N)(=O)=O)cc2)n1 [GW809893] | 1
COc1cc(Nc2ncc3c(C)nc(-c4cc5ccccc5[nH]4)n3n2)cc(OC)c1OC [GW869516] | 6
Cc1ccc(C)c(NC(=O)NC2CCN(c3ccnc(Nc4ccc(F)cc4)n3)C2)c1 (centres unmarked) [GSK1379720] | 19
c1ccc(Oc2ccc(Nc3ccnc4cc(-c5ccc(CNCCN6CCOCC6)o5)ccc34)cc2)nc1 [GW567145] | 0
COc1cc(Nc2nccc(-c3c(-c4cccc(NC(=O)c5c(F)cccc5F)c4)nn4ncccc34)n2)cc(OC)c1OC [GSK327238] | 10
COc1cc(Nc2nccc(N3CCC(NC(=O)Nc4cccc(C(C)=O)c4)C3)n2)cc(OC)c1OC (centres unmarked) [GSK1379753] | 0

Structure (SMILES) | %Inh [%]
Cl.Cl.NCC(NCc1ccc(-c2ccnc3[nH]ccc23)s1)c1ccccc1 (centres unmarked) [GSK1321565] | 13
Oc1cc(Nc2ccnc3cc(I)ccc23)ccc1F [GW552771] | 0
Cc1ccc(C(=O)Nc2ccc(Nc3ccnc4cc(-c5nccs5)ccc34)cc2O)cc1.Cl [GW494702] | 0
C[C@@H]1CC[C@@H](C(=O)Nc2ccccc2)CN1c1cc(-c2ccc3c(N)n[nH]c3c2)nc(N)n1 [GSK2286062] | 17
Nc1ncc(-c2cccnc2)c2scc(-c3ccc4c(c3)CCN4C(=O)Cc3ccccc3)c12 [GSK683281] | 19
Cl.c1ccc(-c2ccc3c(Nc4ccc5[nH]ccc5c4)ccnc3c2)nc1 [GW440138] | 7
CCn1c(-c2nonc2N)nc2c(C#CC(C)(C)O)nc(OC[C@H](N)c3ccccc3)cc21 [GSK943949] | 0
Cn1cc(-c2ccc3c(c2)CCN3C(=O)Cc2cccc(F)c2)c2c(N)ncnc21 [GSK2603358] | 16
O=C(Nc1cccc(-c2nn3ncccc3c2-c2ccnc(Nc3ccccc3)n2)c1)c1c(F)cccc1F [GSK198271] | 13
COc1cc(Nc2nccc(-c3c(-c4cccc(NC(=O)c5c(F)cccc5F)c4)nn4ccccc34)n2)cc(OC)c1OC [GSK323521] | 35
FC(F)(F)c1ccc(/C=C/c2cncnc2Nc2ccc3[nH]c(Cc4ccccc4)nc3c2)cc1 [GW709199] | 3
CC(C)(C)c1ccc2nccc(Nc3cccc(O)c3)c2c1 [GW856795] | 0
CCc1ccc(-c2ccc3c(c2)-c2c(cnn2C)S(=O)(=O)N3C)cc1 | 0
COc1cccc(C2=C(Nc3ccc(Cl)c(C(=O)O)c3)C(=O)NC2=O)c1 [SB-390769] | 3
NCCCC(NC(=O)c1cc(Br)c(-c2ccnc3[nH]ccc23)s1)c1ccccc1.O=C(O)C(F)(F)F.O=C(O)C(F)(F)F (centres unmarked) [GSK1287544] | 0
COC(=O)Nc1nc2ccc(Oc3ccc(NC(=O)Nc4cc(C(F)(F)F)ccc4F)cc3)cc2n1C.Cl [GW692089] | 0
